Screens deposited in PubChem by several laboratories.
PriA SSB inh = inhibitors of Klebsiella pneumoniae PriA binding to SSB C-terminal tail, primary screen, biochemical, AlphaScreen; AlphaScreen SSBct-PriA binding, biotinylated peptide; inhibition, % at 33 µM; actives 0.6% (n = 430,000); AID 1272365, 2023; in the data active = inhibition mostly above about 37%, no sharp cut-off; inactive = mostly below about 20%;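 note: plate controls were negative control peptide for no effect and reference peptide for full effect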
Sa ugtP lethal = growth inhibition of ugtP-null S. aureus, primary screen, RN4220 ugtP deletion, OD600; 16 h; growth inhibition, % (concentration not given with the values); actives 0.54% (n = 330,000); in the data active = growth inhibition above about 68%;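 note: plate controls were untreated wells for no effect and antibiotic for full effect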
Sa RN4220 lethal = growth inhibition of S. aureus RN4220, primary screen, OD600; inhibition, % (concentration not given with the values); 16 h; AID 1259311, 2017; actives 0.33% (n = 330,000); in the data active = inhibition above about 85%;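 note: plate controls were untreated cells for no effect and reference antibiotic for full effect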
Starred values were filed as active, the others as inactive; nt = no result given; ! = not active in a repeat. In the library only some 1% were active in any assay of this set; here they are far more common.

SMILES	PriA SSB inh	Sa ugtP lethal	Sa RN4220 lethal
Cc1cc2c(cc1S(=O)(=O)Nc1ccc(OC(F)(F)F)cc1)OCC(=O)N2	-1.3	91.7*	-8.3
O=C(c1ccc(CSCc2ccccc2F)o1)N1CCN(c2ccc(N3CCOCC3)nn2)CC1	95.6*	1.4	0.9
CCC(O)=C1C(=O)CC(C)(C)CC1=NCCc1nc2ccccc2[nH]1	-10.7	nt	nt
COCCNC(=O)c1oc2cc(OC)ccc2c1C	-12.0	nt	nt
CC1Cc2ccccc2N1CC(=O)c1c(N)n(Cc2ccccc2)c(=O)n(C)c1=O (stereo not drawn)	6.8	-2.1	-4.6
COc1ccc(Cl)cc1-n1c(N)c(C(=O)NCc2ccc3c(c2)OCO3)sc1=S	14.0	nt	nt
Cc1ccc(C=NNc2ccnc3cc(Cl)ccc23)c(C)c1	2.9	100.8*	99.4*
O=C(Nc1nc2c(s1)CCCC2)[C@@H]1CSc2nccc(=O)n2C1	8.0	nt	nt
CCCn1c(=O)c(C(=O)Nc2ncccc2O)c(O)c2ccccc21	-9.1	4.0	4.9
Clc1ccc(C(c2ccc(Cl)cc2)n2cc[n+](CC(OCc3ccc(Cl)cc3Cl)c3ccc(Cl)cc3Cl)c2)cc1 (stereo not drawn)	9.6	100.1*	100.4*
Cn1nccc1C(=O)Nc1nc(-c2cccnc2)cs1	-19.0	nt	nt
CCCN1CCCc2cc(CCNS(=O)(=O)c3ccc(OC)c(F)c3)ccc21	66.0*	nt	nt
CCC(=O)Nc1c(C#N)c2nc3ccccc3nc2n1-c1ccc(C)cc1	17.3	5.5	5.7
O=c1[nH]c2c(c(=O)[nH]1)OCN(Cc1ccccc1)C2	-9.9	nt	nt
CCn1cc(C(=O)O)c(=O)c2cnc(N3CCN(C(=S)NC(=O)c4ccc(Cl)cc4Cl)CC3)nc21	1.3	24.9	40.4
CCCCC(=O)OCc1c(-c2cccc(OC)c2)ncc2ccccc12	-23.4	85.8*	7.0
CCCCCCCCn1ccc(=N)cc1	-12.5	13.8	4.2
COc1ccc2c(c1)C(C)=CC(C)(C)N2S(=O)(=O)c1ccc(NC(C)=O)cc1	-10.3	nt	nt
Cc1ccc(C)c2sc(N(CCCn3ccnc3)C(=O)c3ccco3)nc12	-20.0	nt	nt
COc1ccc(NC(=O)CSC2=Nc3cccnc3Nc3ccccc32)cc1OC	44.0*	nt	nt
COCCN1CCCc2ccc(NC(=O)c3ccccc3Br)cc21	34.0	nt	nt
Cc1cccc(C(N)=NOC(=O)COc2ccccc2Cl)c1	-44.7	nt	nt
Cn1nnnc1SCC1=C(C(=O)O)N2C(=O)C(NC(=O)Cn3nc(C(F)F)cc3C3CC3)C2SC1 (stereo not drawn)	-4.8	100.7*	100.1*
Cc1ccc(Cl)cc1-n1nnc(C(=O)Nc2nccs2)c1C	-21.0	nt	nt
NS(=O)(=O)c1ccc(-c2ccc(/C=C3/SC(N4CCN(Cc5ccccc5)CC4)=NC3=O)o2)cc1	-7.0	nt	nt
SMILES	PriA SSB inh	Sa ugtP lethal	Sa RN4220 lethal
CN(C)S(=O)(=O)N1Cc2cnc(N3CCOCC3)nc2C1	1.0	nt	nt
Cc1cc(Cl)ccc1OCCCC(=O)N=Nc1c(O)[nH]c2ccc(Br)cc12	-16.0	nt	nt
Cc1ccccc1-n1c(SCC(=O)Nc2ccc3c(c2)OCO3)nnc1-c1ccccn1	42.1*	8.0	10.3
Cc1cc(C)c2sc(N(CCCN(C)C)C(=O)c3ccc(S(=O)(=O)N4CCCc5ccccc54)cc3)nc2c1	47.0*!	nt	nt
Cc1ccc2c3c(cccc13)-c1ccccc1C2=O	-11.0	46.7	2.3
Cc1c(Cl)c(C(F)F)nn1CC(=O)NC1C(=O)N2C(C(=O)O)=C(CSc3nnnn3C)CSC12 (stereo not drawn)	6.0	97.3*	100.4*
COCCNC(=O)Cc1ccc(NS(=O)(=O)Cc2cc(F)ccc2F)cc1	2.0	nt	nt
Cc1ccc2c(c1)sc(-c1ccc(N(C)C)cc1)[n+]2C	-8.0	100.7*	99.9*
Cc1ccc(S(=O)(=O)Nc2c(S(=O)(=O)c3ccccc3)c3nc4ccccc4nc3n2CCc2ccccc2)cc1	44.8	nt	nt
COc1ccccc1OCC(=O)N1CC[C@H](Oc2cncc(N(C)C)n2)C1	-6.0	nt	nt
COc1ccc(NC(=O)COC(=O)CC23CC4CC(CC(C4)C2)C3)c([N+](=O)[O-])c1	65.6*	-8.3	-1.3
CS(=O)(=O)c1ccc(Nc2nc(C(=O)NC3CCCC3)cs2)cc1	-8.0	nt	nt
CCCN1CCCc2cc(CCNS(=O)(=O)Cc3ccccc3)ccc21	94.5*	nt	nt
CC(OC(=O)COc1ccc(Nc2ccccc2)cc1)C(=O)N(C)c1ccccc1 (stereo not drawn)	40.1*	-2.8	-1.0
CCC(CC)C(=O)Oc1c(Sc2ccccc2[N+](=O)[O-])c(C)nn1C(C)(C)C	26.7	95.6*	-6.8
O=C(c1ccc2nsnc2c1)N(CCc1ccccc1)Cc1ccccn1	-8.0	nt	nt
S=C(Nc1ccc2nccnc2c1)N1CCOCC1	70.6*	5.4	6.4
COc1ccccc1-c1cc(C(F)(F)F)nc(N2CCCC2)n1	-135.6	86.0*	5.2
CCNc1sc(C(=O)c2cccs2)c(N)c1-c1nc2ccccc2s1	54.8*	-0.5	3.7
COCCn1c(-c2ccncc2)n[nH]c1=S	-15.0	nt	nt
NC(N)=NS(=O)(=O)c1ccc(NC(=S)NC(=O)Cc2ccc(Cl)cc2)cc1	6.9	88.4*	3.8
COc1ccc(C)c2sc(N(CCCN(C)C)C(=O)c3ccno3)nc12	-12.0	nt	nt
Brc1nc(-c2ccccn2)n[nH]1	142.0*	nt	nt
Cc1ccc(NC=CC(=O)c2ccco2)c(O)c1	-2.9	nt	nt
Cc1nnc(NC(=O)CSc2[nH]c(=O)ncc2C)s1	1.0	nt	nt
SMILES	PriA SSB inh	Sa ugtP lethal	Sa RN4220 lethal
C1=C(c2sc3ccccc3c2-c2ccc(OCCN3CCOCC3)cc2)CCCC1	41.3*	nt	nt
COc1ccc(CCNC(=O)CSc2ccc(NC(=O)c3ccccc3)nn2)cc1	-20.0	nt	nt
O=c1[nH]c(=O)n(C2CC(O)C(CO)O2)cc1F (stereo not drawn)	nt	99.2*	98.8*
O=C(CN1C(=O)NC2(CCOc3ccccc32)C1=O)Nc1nc(-c2ccccn2)cs1 (stereo not drawn)	111.0*	nt	nt
O=C(CSC1=Nc2cccnc2Nc2ccccc21)Nc1ccc(OC(F)(F)F)cc1	25.0	nt	nt
CCCCCCCCCC(=O)N1CCN(c2cc3c(cc2F)c(=O)c(C(=O)O)cn3CC)CC1	1.3	11.5	-0.9
NC1=NC[C@H](Cc2ccccc2)N1CCCCC1CCCCC1	-3.8	10.5	5.8
Cc1nc2ccccn2c1C(=O)NCC1CCCN1c1nc2ccccc2o1 (stereo not drawn)	-6.0	nt	nt
COc1ccc(CNC(=O)C2CC(c3ccc(OC)cc3)=NO2)cc1 (stereo not drawn)	-9.8	3.9	0.9
O=C(O)c1ccc(-[n+]2c(-c3ccccc3)cc(-c3ccccc3)cc2-c2ccccc2)cc1	20.3	-2.7	-1.4
O=C(C1CC1)N(Cc1ccco1)c1nc(-c2ccccc2)cs1	-3.4	96.4*	-4.6
Nc1cc(N2CCCC2)ccc1[N+](=O)[O-]	0.4	4.2	0.0
O=[N+]([O-])c1ccc(Nc2nc(NCCO)nc(N3CCCC3)n2)cc1	2.4	77.4	56.5
O=[N+]([O-])c1cc(C=NN2CCCCC2)ccc1Cl	43.4*	-2.5	5.5
